Laboratory results from PubChem BioAssay (NCATS).
Where “and” joins values, the source holds several entries; their conditions need not be identical. Identical values can stand only once. Results filed as inconclusive are left out. Calls of active or inactive are those of the source. Calls come from the whole dose curve; as a rule, active = well fitted curve in the direction sought with a large enough effect; inconclusive = small, poorly fitted or top-dose-only effect, or another doubt; inactive = no such curve, though single readings can be large; an effect the other way counts as inactive or inconclusive.

Assays:
[1] = biological target: Cytochrome P450 3A7 (Homo sapiens) (UniProt P24462); assay: Cytochrome P450 family 3 subfamily A member 7 (CYP3A7) small molecule antagonists: luciferase biochemical qHTS assay (AID 1963596); note: % is set by controls: 0 for no effect and ±100 for the full control effect; nearly all actives have a fitted effect of over 40% in size
Sequence of Cytochrome P450 3A7 (Homo sapiens) (P24462 whole entry, looked up): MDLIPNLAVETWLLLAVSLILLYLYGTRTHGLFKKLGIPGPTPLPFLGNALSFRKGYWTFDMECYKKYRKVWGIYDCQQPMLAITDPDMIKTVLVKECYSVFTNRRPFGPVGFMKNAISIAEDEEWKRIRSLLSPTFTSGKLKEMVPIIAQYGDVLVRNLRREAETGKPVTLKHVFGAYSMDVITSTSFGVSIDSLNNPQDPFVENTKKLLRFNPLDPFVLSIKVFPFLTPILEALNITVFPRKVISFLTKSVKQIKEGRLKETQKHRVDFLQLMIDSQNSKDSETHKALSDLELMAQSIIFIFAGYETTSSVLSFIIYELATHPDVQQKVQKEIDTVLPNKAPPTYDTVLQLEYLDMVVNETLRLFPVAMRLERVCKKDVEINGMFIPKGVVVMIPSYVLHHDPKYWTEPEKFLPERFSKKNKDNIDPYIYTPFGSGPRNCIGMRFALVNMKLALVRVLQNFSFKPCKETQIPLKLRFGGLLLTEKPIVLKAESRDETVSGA
Summary of the method: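 Recombinant CYP3A7 P450-Glo luminescent assay: enzyme-proluciferin substrate mix preincubated with compound 10 min at room temperature, reaction started with NADPH regeneration system for 1 h. Luciferin detected by luminescence; ketoconazole as positive control.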

[2] = Quantitative highthroughput screen to assess conditional lethalithy of NOMO1 cells grown in RPMI1640 with untreated serum (RPMI+s) (AID 1963876); note: nearly all actives have a fitted effect of over 35% in size; note: potency is the fitted concentration of half-maximal effect;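 for viability: 100% = DMSO wells and 0% = empty wells without cells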
Summary of the method: (§1)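 Each medium arm—HPLM with 10% dialyzed FBS, or RPMI1640 with 5 mM glucose and 10% untreated or dialyzed FBS—was screened against an 11-point, 3-fold compound titration for 48 h at 37 °C, with CellTiter-Glo luminescence as endpoint.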

[3] = Quantitative highthroughput screen to assess conditional lethalithy of P12 Ichikawa cells grown in RPMI1640 with dialyzed fetal bovine serum (RPMI+ds) (AID 1963880); conditions: Potency: P12-Ichikawa viability; note: nearly all actives have a fitted effect of over 35% in size; note: potency is the fitted concentration of half-maximal effect;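 for viability: 100% = DMSO wells and 0% = empty wells on each plate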
Summary of the method: as §1

[4] = Quantitative highthroughput screen to assess conditional lethalithy of SEM cells grown in Human Plasma-Like Medium with dialyzed fetal bovine serum (HPLM+ds) (AID 1963882); note: nearly all actives have a fitted effect of over 35% in size; note: potency is the fitted concentration of half-maximal effect; for viability: series mostly up to about 46 µM
Summary of the method: as §1

[5] = Quantitative highthroughput screen to assess conditional lethalithy of SEM cells grown in RPMI1640 with unreated serum (RPMI+s) (AID 1963883); note: nearly all actives have a fitted effect of over 35% in size; note: potency is the fitted concentration of half-maximal effect;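 for viability: 100% = DMSO wells and 0% = empty wells without cells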
Summary of the method: as §1

[6] = Quantitative highthroughput screen to assess conditional lethalithy of SEM cells grown in RPMI1640 with dialyzed fetal bovine serum (RPMI+ds) (AID 1963884); note: nearly all actives have a fitted effect of over 35% in size; note: potency is the fitted concentration of half-maximal effect;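 for viability: series mostly up to about 46 µM; 100% = DMSO control wells and 0% = empty wells without cells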
Summary of the method: as §1

[7] = Cellular viability qHTS for adrenocortical cancer (ACC) cell line SW-13 (AID 1963989); conditions: SW-13 ACC cells viability, CellTiter-Glo, 48 h; activity (max response): stronger effect = lower value; note: nearly all actives have a fitted effect of over 65% in size; note: potency is the fitted concentration of half-maximal effect;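 for activity (max response): cells grown in serum-free medium with ITS supplement; % is set by controls: 0 for no effect and ±100 for the full control effect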
Summary of the method: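 IC50 and maximal-response values come from four-parameter logistic fits of titration data. SW-13 cells in serum-free medium received compounds (up to 46 uM final) for 48 h before CellTiter-Glo luminescence.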

[8] = Cellular viability qHTS for adrenocortical cancer (ACC) cell line NCI-H295R (AID 1963990); note: nearly all actives have a fitted effect of over 60% in size; note: potency is the fitted concentration of half-maximal effect
Summary of the method: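 Adrenocortical carcinoma cells, suspended at 300 000 cells/mL in serum-free DMEM plus ITS, rested overnight before pin transfer of compound. After two days' incubation, ATP-dependent luminescence was recorded and curve-fitted.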

[9] = Quantitative highthroughput screen to assess conditional lethalithy of P12 Ichikawa cells grown in Human Plasma-Like Medium with dialyzed fetal bovine serum (HPLM+ds) (AID 1963879); conditions: Potency: viability; note: nearly all actives have a fitted effect of over 35% in size; note: potency is the fitted concentration of half-maximal effect; for viability: series mostly up to about 46 µM
Summary of the method: as §1

[10] = Quantitative highthroughput screen to assess conditional lethalithy of P12 Ichikawa cells grown in RPMI1640 with untreated serum (RPMI+s) (AID 1963881); conditions: Potency: viability; note: nearly all actives have a fitted effect of over 35% in size; note: potency is the fitted concentration of half-maximal effect;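 for viability: series mostly up to about 46 µM; 100% = DMSO wells and 0% = empty wells without cells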
Summary of the method: as §1

[11] = Quantitative highthroughput screen to assess conditional lethalithy of NOMO1 cells grown in RPMI1640 with dialyzed fetal bovine serum (RPMI+ds) (AID 1963877); note: nearly all actives have a fitted effect of over 30% in size; note: potency is the fitted concentration of half-maximal effect;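 for viability: series mostly up to about 46 µM; 100% = DMSO control wells and 0% = empty wells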
Summary of the method: as §1

[12] = Quantitative highthroughput screen to assess conditional lethalithy of NOMO1 cells grown in Human Plasma-Like Medium with dialyzed fetal bovine serum (HPLM+ds) (AID 1963878); note: nearly all actives have a fitted effect of over 35% in size; note: potency is the fitted concentration of half-maximal effect;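 for viability: 100% = DMSO wells and 0% = empty wells on each plate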
Summary of the method: as §1

O=C(NCCO[N+](=O)[O-])c1cccnc1
inactive: Potency [1] | Potency [2] | Potency [3] | Potency [4] | Potency [5] | Potency [6] | activity (max response) [7] 2.63% and 5.13%

Cc1ccc(C(C)C)c(O)c1
inactive: Potency [1] | activity (max response) [7] 10.4% | Potency [8]

CCCC(CCC)C(=O)O
inactive: Potency [1] | Potency [2] | Potency [9] | Potency [3] | Potency [10] | Potency [4] | Potency [6] | activity (max response) [7] 6.17% and -13.6% | Potency [8]

COc1c(N2C[C@@H]3CCCN[C@@H]3C2)c(F)cc2c(=O)c(C(=O)O)cn(C3CC3)c12
inactive: Potency [1] | activity (max response) [7] -4.75%

CC1CC(OC(=O)C(O)c2ccccc2)CC(C)(C)N1C (stereo not drawn)
inactive: Potency [1] | activity (max response) [7] 2.77%

Fc1ccc(C(c2ccc(F)cc2)N2CCNCC2)cc1
inactive: Potency [1] | activity (max response) [7] 4.07%

c1ccc2[nH]c(-c3cscn3)nc2c1
active: Potency [12] 8330 nM | Potency [9] 9350 nM
inactive: Potency [1] | Potency [2] | Potency [11] | activity (max response) [7] -9.06% and -18.4% | Potency [8]

O=c1[nH]cc(F)c(=O)[nH]1
active: Potency [12] 10500 nM | Potency [3] 10500 nM | Potency [4] 9350 nM | Potency [5] 9350 nM | Potency [6] 10500 nM
inactive: Potency [1] | activity (max response) [7] -6.36% | Potency [8]

N#C[C@H]1C[C@H]2C[C@@H]2N1C(=O)[C@@H](N)C12CC3CC(CC(O)(C3)C1)C2
active: Potency [12] 10500 nM
inactive: Potency [1] | Potency [9] | Potency [3] | Potency [10] | Potency [6] | activity (max response) [7] 11.7% | Potency [8]

Nc1cccc2c1CN(C1CCC(=O)NC1=O)C2=O (stereo not drawn)
inactive: Potency [1] | Potency [2] | Potency [11] | Potency [12] | Potency [9] | Potency [10] | Potency [4] | Potency [6] | activity (max response) [7] -7.43% | Potency [8]

O=C(Nc1ccc([N+](=O)[O-])cc1)Nc1ccc([N+](=O)[O-])cc1
inactive: Potency [1] | activity (max response) [7] 3.91%

CCCCc1nc2cc(C=CC(=O)NO)ccc2n1CCN(CC)CC
active: Potency [2] 4180 nM | Potency [11] 6620 nM | Potency [9] 2640 nM | Potency [3] 2960 nM | Potency [10] 2960 nM | Potency [4] 1870 nM | Potency [5] 2090 nM | Potency [6] 2090 nM
inactive: Potency [1]

NNc1nncc2ccccc12
inactive: Potency [1] | Potency [2] | Potency [11] | Potency [12] | Potency [3] | Potency [10] | Potency [4] | activity (max response) [7] 12.3% and -11.3% | Potency [8]

Nc1ccn(C2CO[C@H](CO)O2)c(=O)n1 (stereo partly drawn)
inactive: Potency [1] | Potency [2] | Potency [11] | Potency [9] | Potency [3] | Potency [10] | Potency [4] | Potency [5] | Potency [6]

CCN1CC(CCN2CCOCC2)C(c2ccccc2)(c2ccccc2)C1=O (stereo not drawn)
inactive: Potency [1] | activity (max response) [7] 1.41%

COc1cc(Nc2ncc3c(n2)-c2ccc(Cl)cc2C(c2c(F)cccc2OC)=NC3)ccc1C(=O)O
active: Potency [2] 83.3 nM | Potency [11] 66.2 nM | Potency [9] 74.3 nM | Potency [10] 59 nM | Potency [7] 31600 nM | Potency [8] 2240 nM
inactive: Potency [1]

N[C@@H](CSCCCO)C(=O)O
inactive: Potency [1] | activity (max response) [7] 14.2%

Cc1ccc(C(=O)C(C)CN2CCCCC2)cc1 (stereo not drawn)
inactive: Potency [1] | activity (max response) [7] -5.23% | Potency [8]

O=c1[nH]c(=O)n([C@H]2O[C@H](CO)[C@@H](O)[C@@H]2O)cc1/C=C\Br
inactive: Potency [1] | activity (max response) [7] -3.87% | Potency [8]

Cc1nc(N)nc(N)c1-c1ccc(Cl)c(Cl)c1
inactive: Potency [1]
active: Potency [7] 231 nM | Potency [8] 130 nM

O=C(O)P(=O)(O)O
inactive: Potency [1] | activity (max response) [7] 10.2% | Potency [8]

CC1c2ccccc2CN1NC(=O)c1ccc(Cl)c(S(N)(=O)=O)c1 (stereo not drawn)
inactive: Potency [1] | activity (max response) [7] -11.8% | Potency [8]
